Test [1] can be described thus: compounds binding Alexa647 anti-His antibody – biochemical, small-molecule microarray, 635 nm fluorescence, artefact control for SMM control protein annotation, primary screen (AID 1128).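 Also: score merges feature fluorescence with signal-to-noise for each printed compound spot.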 Conditions: higher = more signal.
For test [2], the system named is Human papillomavirus type 1a E7 protein (residues 1-88). Description: HPV1a E7 small-molecule binders, primary screen, biochemical, small-molecule microarray, residues 1-88, 635 nm (AID 1129). Conditions: small-molecule microarray binding, fluorescence 635 nm; higher = more signal.
Test [3] addresses Focal adhesion kinase 1 (Homo sapiens) (UniProt Q05397). Description: PTK2 protein binding on printed compound slides – biochemical, small-molecule microarray, 635/667 nm fluorescence, BSA, DTT, primary screen (AID 1130).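 Also: composite of spot emission at 667 nm and signal to noise over triplicate slides.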 Conditions: 635 nm fluorescence, higher = more signal.
Test [4] deals with Fibrinogen (Alexa647-labelled). In words: Alexa647-fibrinogen binding to printed small molecules – biochemical, small-molecule microarray, 635/667 nm fluorescence, artefact control for SMM control-protein annotation, profiling panel (AID 1131).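 Also: z-score merges 667 nm fluorescence with per-spot signal-to-noise over triplicate slides.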 Conditions: fibrinogen-A647 binding fluorescence, higher = more signal.
Test [5] concerns the target Follistatin (Homo sapiens) (UniProt P19883). Description: FST protein binding to printed compounds – biochemical, small-molecule microarray, 635/667 nm fluorescence, primary screen (AID 1132). Conditions: 635 nm fluorescence, higher = more signal.
Test [6] has as its target Fibroblast growth factor 2 (Homo sapiens) (UniProt P09038). In words: basic fibroblast growth factor binding to printed compounds – biochemical, small-molecule microarray, 635/667 nm fluorescence, primary screen (AID 1133). Conditions: FGF2, fluorescence 635/667, higher = more signal.
Test [7] is described as follows: JC-1 mitochondrial potential readout, lung cancer cells – cell-based, A549, JC-1 fluorescence, basal, 24 h, 100 nL, profiling panel (AID 1138).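 Also: A549 lung adenocarcinoma cells under basal conditions with no added stimulus; test concentration not given here.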 Conditions: higher = more signal.
The test system of test [8] is Lefty1. In words: Lefty1 protein binding to printed compounds – biochemical, small-molecule microarray, 635/667 nm fluorescence, primary screen (AID 1139). Conditions: fluorescence 635/667, higher = more signal.
The subject of test [9] is wheat germ agglutinin (Triticum aestivum), Alexa647-labelled. Description: Alexa647-WGA lectin binding to printed small molecules – biochemical, small-molecule microarray, 635/667 nm fluorescence, artefact control for SMM control-protein annotation, profiling panel (AID 1140).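 Also: score merges 667 nm feature emission with signal to noise over triplicate slides.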 Conditions: WGA-A647 binding, 635 nm fluorescence, higher = more signal.
In test [10] the target is Luciferin 4-monooxygenase (Photinus pyralis) (UniProt P08659). Description: inhibition of purified Photinus pyralis luciferase – biochemical, luminescence, purified enzyme, 2006 set, primary screen (AID 1141).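 Also: cell-free assay with purified firefly luciferase at 100 ng per well in PBS; test concentration not given here.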 Conditions: purified firefly luciferase, SteadyGlo luminescence, 30 min; higher = more signal, called active from +8 up or from −8 down.
Chain of Luciferin 4-monooxygenase (Photinus pyralis) (P08659 whole entry, looked up): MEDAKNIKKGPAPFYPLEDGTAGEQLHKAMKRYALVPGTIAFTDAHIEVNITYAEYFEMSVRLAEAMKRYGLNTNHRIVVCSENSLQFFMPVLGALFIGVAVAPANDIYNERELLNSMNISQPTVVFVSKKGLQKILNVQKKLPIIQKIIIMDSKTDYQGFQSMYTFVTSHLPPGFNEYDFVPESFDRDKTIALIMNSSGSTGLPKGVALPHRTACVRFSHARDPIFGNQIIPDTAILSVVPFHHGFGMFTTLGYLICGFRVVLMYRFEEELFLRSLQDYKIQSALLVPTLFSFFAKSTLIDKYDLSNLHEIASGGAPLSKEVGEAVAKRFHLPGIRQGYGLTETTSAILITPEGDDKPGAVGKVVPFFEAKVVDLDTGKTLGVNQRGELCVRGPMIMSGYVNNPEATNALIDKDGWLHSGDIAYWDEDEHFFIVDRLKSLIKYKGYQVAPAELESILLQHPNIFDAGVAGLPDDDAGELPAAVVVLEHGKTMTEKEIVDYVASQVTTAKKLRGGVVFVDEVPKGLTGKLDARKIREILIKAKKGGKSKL
The subject of test [11] is Wnt5a (protein binding on small-molecule microarray). Description: small molecules binding Wnt5a protein – biophysical, small-molecule microarray, 635/667 nm fluorescence, primary screen (AID 1142).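 Also: fluorescence read at 667 nm with signal to noise per printed feature.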 Conditions: 635 nm fluorescence, higher = more signal.
The nature of test [12]: ATP-based viability of Huh7 replicon cells – cell-based, CellTiter-Glo luminescence, basal, 48 h, cytotoxicity control for HCV replication inhibitor project, primary screen (AID 1143).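 Also: Huh7 hepatoma cells carrying a hepatitis C replication reporter with no stimulus; test concentration not given here.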 Conditions: higher = more signal, called active from +8 up or from −8 down. In general terms: Replicon systems follow genome replication, usually without infectious particles.
The nature of test [13]: Pseudomonas biofilm growth suppression – PAO1 strain, BacTiter-Glo luminescence, LB-PBS, primary screen (AID 1144). Conditions: P. aeruginosa PAO1 biofilm, 12 h, higher = more signal.
Test [14] is described as follows: basal CRE-LacZ reporter activity in PC12 – cell-based, unstimulated, primary screen (AID 1145). Conditions: no forskolin, luminescence, 4.5 h, higher = more signal, called active from +8 up or from −8 down.
Test [15] in a line: forskolin-driven CRE-LacZ activity in PC12 – cell-based, CRE-LacZ reporter, forskolin-stimulated, primary screen (AID 1146).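 Also: PC12 cells with 6xCRE LacZ reporter stimulated by forskolin 10 µM; beta-galactosidase reporter signal reflecting CREB driven transcription.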 Conditions: luminescence, 4.5 h, higher = more signal, called active from +8 up or from −8 down.
Test [16] has as its target Streptavidin (Streptomyces avidinii) (UniProt P22629). Description: compounds binding control protein streptavidin – biophysical, small-molecule microarray, 635/667 nm fluorescence, artefact control for SMM compound annotation, primary screen (AID 1147).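 Also: signal reflects streptavidin binding to arrayed compounds as a control protein.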 Conditions: higher = more signal.
A short description of test [17]: probe aInhba binding on compound microarray – biochemical, small-molecule microarray, 635/667 nm fluorescence, primary screen (AID 1148).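 Also: score merges 667nm spot fluorescence with signal-to-noise for antibody binding to printed compounds.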 Conditions: higher = more signal.
Test [18] has as its target Torsin-1A (Homo sapiens) (UniProt O14656). Description: TOR1A wild-type binding on microarray – cell lysate, small-molecule microarray, lysate, 635/667 nm, primary screen (AID 1149). Conditions: COS7 hTOR1A-WT lysate, 635 nm fluorescence, higher = more signal.
Test [19] has the same target. Description: torsin A mutant lysate binding on microarrays – cell lysate, small-molecule microarray, COS7 lysate, 635/667 nm fluorescence, primary screen (AID 1150).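 Also: score pools 667 nm emission and signal to noise measuring lysate protein binding.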 Conditions: COS7 hTOR1A mutant lysate, 635 nm fluorescence, higher = more signal.
Test [20] relates to Sonic hedgehog protein (Shh). Description: Sonic hedgehog microarray binding compounds – biochemical, small-molecule microarray, 635/667 nm fluorescence, primary screen (AID 1151).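 Also: Shh protein binding to compounds spotted on small-molecule microarray slides; score combines spot fluorescence intensity with signal-to-noise across triplicate slides.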 Conditions: 635 nm fluorescence, higher = more signal.

Structures are written as SMILES. Calls of active or inactive are those of the source. Unless noted, no rule for the calls is given here.

Chain of Torsin-1A (Homo sapiens) (O14656 whole entry, looked up): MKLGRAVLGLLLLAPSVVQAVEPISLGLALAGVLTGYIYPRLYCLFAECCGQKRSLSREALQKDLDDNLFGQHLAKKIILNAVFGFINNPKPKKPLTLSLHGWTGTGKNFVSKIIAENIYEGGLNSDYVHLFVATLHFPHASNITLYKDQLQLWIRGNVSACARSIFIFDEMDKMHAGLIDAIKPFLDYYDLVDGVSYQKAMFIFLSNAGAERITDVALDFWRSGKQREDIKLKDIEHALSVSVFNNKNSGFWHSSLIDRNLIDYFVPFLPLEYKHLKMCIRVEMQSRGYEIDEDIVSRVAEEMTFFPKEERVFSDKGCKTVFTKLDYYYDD
Chain of Focal adhesion kinase 1 (Homo sapiens) (Q05397 whole entry, looked up): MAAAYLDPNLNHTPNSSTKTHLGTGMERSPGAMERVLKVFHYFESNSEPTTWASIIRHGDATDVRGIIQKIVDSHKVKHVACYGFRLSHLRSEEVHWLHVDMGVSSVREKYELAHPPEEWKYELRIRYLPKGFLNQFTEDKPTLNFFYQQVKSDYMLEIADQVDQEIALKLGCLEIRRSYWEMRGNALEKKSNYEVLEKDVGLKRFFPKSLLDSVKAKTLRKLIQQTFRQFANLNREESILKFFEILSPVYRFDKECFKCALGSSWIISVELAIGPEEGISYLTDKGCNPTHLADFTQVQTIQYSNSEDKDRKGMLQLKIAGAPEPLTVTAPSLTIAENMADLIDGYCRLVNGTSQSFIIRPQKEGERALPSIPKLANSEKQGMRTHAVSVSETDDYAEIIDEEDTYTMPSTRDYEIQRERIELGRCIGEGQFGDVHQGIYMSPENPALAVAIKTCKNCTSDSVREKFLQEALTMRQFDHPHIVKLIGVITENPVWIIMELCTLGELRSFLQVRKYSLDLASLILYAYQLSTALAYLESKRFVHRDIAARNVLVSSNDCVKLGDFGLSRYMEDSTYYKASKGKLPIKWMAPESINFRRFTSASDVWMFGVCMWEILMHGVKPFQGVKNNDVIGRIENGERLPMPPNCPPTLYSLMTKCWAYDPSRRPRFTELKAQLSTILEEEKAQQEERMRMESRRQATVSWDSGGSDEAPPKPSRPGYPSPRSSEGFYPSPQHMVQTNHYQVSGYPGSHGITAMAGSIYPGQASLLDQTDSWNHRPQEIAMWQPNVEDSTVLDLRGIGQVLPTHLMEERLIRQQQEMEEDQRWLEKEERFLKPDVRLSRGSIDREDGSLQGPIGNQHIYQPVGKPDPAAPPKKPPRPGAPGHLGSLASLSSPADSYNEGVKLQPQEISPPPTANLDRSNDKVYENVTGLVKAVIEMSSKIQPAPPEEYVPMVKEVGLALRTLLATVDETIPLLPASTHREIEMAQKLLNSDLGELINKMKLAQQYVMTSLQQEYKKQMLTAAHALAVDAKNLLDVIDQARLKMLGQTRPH
Chain of Fibroblast growth factor 2 (Homo sapiens) (P09038 whole entry, looked up): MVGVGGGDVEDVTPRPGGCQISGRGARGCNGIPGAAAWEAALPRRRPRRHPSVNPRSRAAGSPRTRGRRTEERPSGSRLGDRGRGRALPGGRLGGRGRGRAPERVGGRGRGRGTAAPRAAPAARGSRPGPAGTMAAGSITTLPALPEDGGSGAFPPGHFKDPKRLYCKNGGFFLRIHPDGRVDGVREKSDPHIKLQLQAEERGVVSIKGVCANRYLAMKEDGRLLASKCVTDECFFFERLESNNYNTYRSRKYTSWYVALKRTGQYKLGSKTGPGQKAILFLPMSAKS
Chain of Follistatin (Homo sapiens) (P19883 whole entry, looked up): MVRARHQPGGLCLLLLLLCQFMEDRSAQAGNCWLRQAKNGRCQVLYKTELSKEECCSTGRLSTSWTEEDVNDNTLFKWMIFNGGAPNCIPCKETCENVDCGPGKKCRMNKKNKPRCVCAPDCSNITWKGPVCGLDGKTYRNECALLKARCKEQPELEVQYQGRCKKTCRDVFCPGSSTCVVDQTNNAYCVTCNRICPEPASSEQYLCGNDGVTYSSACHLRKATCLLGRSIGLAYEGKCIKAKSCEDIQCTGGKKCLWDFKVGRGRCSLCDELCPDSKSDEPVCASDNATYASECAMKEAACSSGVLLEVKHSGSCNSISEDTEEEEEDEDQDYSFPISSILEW
Chain of Streptavidin (Streptomyces avidinii) (P22629 whole entry, looked up): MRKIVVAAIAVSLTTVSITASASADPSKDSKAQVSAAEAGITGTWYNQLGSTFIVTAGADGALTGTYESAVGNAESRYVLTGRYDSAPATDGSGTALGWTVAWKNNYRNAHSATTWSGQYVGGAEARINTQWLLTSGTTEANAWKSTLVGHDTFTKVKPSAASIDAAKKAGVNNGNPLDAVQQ

As to `CC1CC/C=C\[C@H]2OC34C=CCN(CCN5CCOCC5)C(=O)[C@H]3N(C(CO)C(C)C)C(=O)[C@@H]4C2C(=O)O1` (stereo not given in full), the composite z-score in test [1] is -0.622; in test [2] it was -0.033; in [3], -0.125; in test [4], -0.248; in [5], -0.277; in test [6] it was -0.3. Besides, the composite z-score in test [8] was 0.544; in test [9] it was -0.281; in [11] it was 0.115; in test [16] it was -0.0429; in test [17], -0.128; in test [18] it was 1. For the same compound, the composite z-score in test [19] is -0.05; in [20] it was 0.795. Besides, the z-score in [7] was 0.302; in [10], -0.723 (inactive); in test [12] it was 0.211 (inactive); in [13], 1.52 (inactive); in [14] it was -0.0778 (inactive); in [15], 0.341 (inactive).
Turning to `Cc1ccc(S[C@]2(C(=O)NCc3ccccc3)CC(=O)N(Cc3ccccc3Cl)[C@@H]2c2ccc(CO)cc2)cc1`, the composite z-score in [1] is 1.29; in [2], -0.561; in test [3] it was -0.0881; in [4], -0.919; in test [5] it was -0.181; in [6], -0.756. Besides, the composite z-score in [8] was -0.423; in test [9], -0.3; in test [11], -0.132; in test [16] it was -0.744; in test [17] it was 0.298; in test [18], 0.163. The composite z-score came to 0.0869 in test [19] and 0.469 in test [20]. In addition, the z-score in test [7] is -0.387; in test [10] it was 0.718 (inactive); in test [12], -1.87 (inactive); in test [13], -0.491 (inactive); in [14], -0.0512 (inactive); in test [15], -0.226 (inactive).
Consider `COCCOC(=O)N1C(=O)[C@@]2(c3cc(C#CCC(C(=O)OC)C(=O)OC)ccc31)[C@H](C(=O)N1CCc3cc(OC)c(OC)cc3C1)[C@H]1C(=O)O[C@H](c3ccccc3)[C@H](c3ccccc3)N1[C@@H]2c1ccccc1OCCO`, for which the composite z-score in test [1] was 0.258; in test [2], 1.2; in [3] it was 0.673; in [4], 0.698; in test [5], 1.42; in [6], 1.6. In addition, the composite z-score in [8] was 1.61; in [9], 0.281; in test [11], 0.725; in test [16] it was 0.593; in [17], -0.025; in [18] it was 0.897. In addition, the composite z-score in test [19] is 0.949; in test [20] it was 1.73. The z-score in [7] was -1.28; in test [10] it was 0.888 (inactive); in test [12], -3.46 (inactive); in test [13], -0.893 (inactive); in [14] it was -1.14 (inactive); in test [15] it was 0.149 (inactive).
For `COC(=O)C1=CC(CCCO)=CC(c2ccc(CN3CCCC3)cc2)N(C)C=C1C(=O)OC` (stereo not given), the composite z-score in [1] was 1.73; in test [2], 0.821; in test [3] it was 0.111; in [4], 1.01; in test [5], 0.468; in [6], -0.232. Further, the composite z-score in test [8] was -0.079; in [9], 1.01; in test [11] it was 0.408; in test [16] it was 0.532; in test [17] it was 0.0658; in test [18], -1.01. Further, the figures for the composite z-score in [19] and in [20] were -0.418 and -0.284, respectively. Moreover, the z-score in test [7] was 0.915; in test [10], -0.208 (inactive); in [12], 0.209 (inactive); in test [13], 0.0505 (inactive); in test [14] it was -0.464 (inactive); in [15], -0.0736 (inactive).
Take `COc1ccc([Si](C)(C)[C@H]2[C@H](CC(=O)N3CCC[C@H]3CO)O[C@@]3(C(=O)N(Cc4cccc(N5CCCCC5=O)c4)c4ccccc43)[C@@H]2C)cc1`: the composite z-score was found to be 0.999 in test [1]; 0.989 in test [2]; 0.79 in [3]; 0.732 in test [4]; 1.08 in [5]; 1.52 in test [6]. Moreover, the composite z-score in test [8] is 1.36; in [9] it was 0.442; in test [11], -0.108; in test [16], 0.233; in test [17], -0.128; in test [18], 0.593. Besides, the composite z-score in test [19] is 0.812; in test [20], 2.01. In addition, the z-score in test [7] is 3.51; in test [10], -1.5 (inactive); in test [12] it was -1.39 (inactive); in test [13] it was -0.00805 (inactive); in test [14], 2.88 (inactive); in test [15], -0.314 (inactive).
Regarding `CC[C@@H](O[Si](C#C[Si](C(C)C)(C(C)C)C(C)C)(C(C)C)C(C)C)c1cn([C@H](CO)Cc2ccccc2)nn1`, the composite z-score is 0.0554 in test [1]; 0.339 in [2]; 0.324 in test [3]; 0.412 in [4]; 0.448 in [5]; 0.729 in test [6]. In addition, the composite z-score in test [8] is 1.21; in test [9] it was 0.884; in [11] it was -0.142; in test [16], 0.391; in [17], 0.0104; in test [18], 0.0922. Besides, the figures for the composite z-score in test [19] and in test [20] were -0.209 and 1.24, respectively. In addition, the z-score was -0.208 in test [7]; 0.635 (inactive) in [10]; 0.0926 (inactive) in test [12]; -0.805 (inactive) in test [13]; -0.607 (inactive) in [14]; -0.038 (inactive) in test [15].
Turning to `COc1ccc(NN2C(C(O)c3ccccc3)C=CC3C(=O)N(C4CCCCC4)C(=O)C32)cc1` (stereo not given), the composite z-score in test [1] was 0.864; in test [2], 1.26; in [3], 0.82; in [4], 0.996; in test [5], 0.925; in test [6], 0.202. In addition, the composite z-score in test [8] stood at 0.769; in [9] it was 1.03; in test [11] it was 0.272; in test [16] it was 0.929; in [17], 0.19; in [18], 0.473. Moreover, the composite z-score in test [19] was found to be 0.37; in test [20], 0.871. For the same compound, the z-score in test [7] was 0.338; in [10] it was -0.684 (inactive); in test [12], -2.44 (inactive); in test [13] it was -1.71 (inactive); in [14] it was 0.127 (inactive); in [15], 1.65 (inactive).
Regarding `O=C1c2ccccc2[C@@]2(Cc3ccccc3N(CC(F)(F)F)C2=O)[C@H](c2ccc(CO)cc2)N1Cc1ccccc1`, the composite z-score in test [1] was -0.713; in test [2], -0.404; in [3], -0.282; in [4], -0.243; in test [5] it was 0.932; in test [6] it was 1.4. The composite z-score in [8] is 0.759; in test [9], 0.0111; in test [11] it was 0.104; in test [16], 0.0298; in [17], -0.149; in [18], -0.118. Also, the composite z-score in [19] was -0.175; in test [20] it was 1.82. Besides, the z-score in test [7] is -0.772; in test [10] it was 0.746 (inactive); in test [12] it was -4.1 (inactive); in [13], -0.692 (inactive); in [14], -0.258 (inactive); in test [15], -0.616 (inactive).
Regarding `CCCC[C@@H](O)C1=C(C)Cn2c(=O)n(-c3ccccc3)c(=O)n2[C@H]1CO`, the composite z-score in test [1] was -0.237; in test [2], -0.432; in test [3] it was -0.137; in [4] it was -0.926; in test [5], -0.355; in test [6], 0.0632. In addition, the composite z-score in test [8] was 0.0378; in test [9], 0.502; in [11], 0.0027; in test [16], -0.463; in [17] it was -0.251; in test [18], 0.0705. Moreover, the composite z-score in [19] turned out to be 0.141; in test [20], 0.317. The z-score in test [7] was 2.01; in test [10] it was -1.32 (inactive); in test [12], -1.07 (inactive); in test [13] it was -0.275 (inactive); in test [14] it was 1.77 (inactive); in test [15] it was -0.844 (inactive).

Values taken from PubChem BioAssay.
